Laboratory results as given in PubChem BioAssay AID1745848 (National Center for Advancing Translational Sciences (NCATS), 2022).
Hit rate of the full screen: of about 2,100 compounds, about 940 (45%) were called active. Another 48% or so got no clear call; they are omitted. Calls follow the shape of the dose curve; as a rule, active = well fitted inhibition curve with a large enough effect; inconclusive = small, poorly fitted or top-dose-only effect; inactive = no such curve, though single readings can be large or run the other way. So high a share suggests a set chosen from earlier hits. The list shows a part of the results.

Assay: Confirmatory qHTS for Inhibitors of ATXN expression; also: nearly all actives have a fitted effect of over 65% in size;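 as to activity change, negative = inhibition: 0% = DMSO vehicle wells and -100% = medium-only wells without cells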
Settings: ATXN2-luciferase reporter cells, luminescence, 24 h; series mostly up to 57.5 µM
Source text: PI: Daniel Scoles Ph.D. University of Utah School of Medicine, Salt Lake City, Utah MLPCN Grant: NS073009 Spinocerebellar ataxia type 2 (SCA2) is a multisystem neurodegenerative disease caused by a dominantly acting mutation leading to expansion of a polyQ domain in the ataxin-2 protein (ATXN2). SCA2 patients develop progressive ataxia and later lose function in other neuronal systems. Prominent parkinsonian signs develop in some patients. Like many neurodegenerative disorders, no symptomatic or disease-modifying treatments are known. The primary objective of the proposed research is to identify compounds inhibiting ATXN2 expression and to test them for efficacy in SCA2 mouse models. We have developed a cell-based assay paired with an in vivo mouse model using identical luciferase expression constructs. This approach takes advantage of an ATXN2-luciferase transgene, with the luciferase gene flanked by the upstream and downstream portions of the ATXN2 gene. Here we describe a 5-7 dose quantitative high thoroughput screen (qHTS) for compounds lowering ATXN2 expression. We screened the NIH Molecular Libraries Small Molecule Repository (MLSMR) and NCGC's mechanistically annotated (MIPE) and drug repurposing (NPC) collections of compounds for lowering expression of an ATXN2-luciferase reporter in HEK-293 cells. The assay is a multiplexed cell viability assay to ensure target reduction in the absence of cytotoxicity. Secondary qHTS assays included a CMV-luciferase reporter expressed in HEK-293 cells as well as a biochemical assay using recombinant luciferase to detect inhibitors of the reporter enzyme. Compounds that inhibit ATXN2 expression but is not cytotoxic were selected for confirmatory and secondary screens.
PROTOCOL TABLE (as described by Inglese J, Shamu CE and Guy RK. 2007) SEQUENCE No. (e.g., 1, 2, 3, etc.); PARAMETER (e.g., Cells, Incubation, Reagent, etc.); VALUE; DESCRIPTION. 1; Cells; 4 uL; white, solid bottom, 1536-well Greiner assay plate. 2; Incubation; 2 hr; 37 degree C in 5% humidified CO2. 3; Compounds; 23 nL; Kalypsis pintool (Wako USA) equipped with a 1536-well pin head. 4; Incubation; 24 hr; 37 degree C in 5% humidified CO2. 5; Reagent; 1 uL; Gly-Phe-7-Amino-4-trifluoromethylcoumarin. 6; Incubation; 30 min; 37 degree C in 5% humidified CO2. 7; Detection; Fluorescence; ViewLux plate reader (PerkinElmer). 8; Reagent; 3 uL; SteadyGlo luciferase solution (Promega). 9; Incubation; 5 min; room temperature. 10; Detection; Luminescence; ViewLux plate reader (PerkinElmer). NOTES (numbers refer to Sequence numbers above) 1. […] expressing ATXN2-luciferase reporter were suspended in phenol-red free DMEM and dispensed in assay plates using a Multidrop Combi dispenser (Thermo Fisher Scientific). Wells containing medium only were plated on each plate, and values were used to normalize (100% inhibition) in the luciferase and CellTiter-Fluor assays. 2. Assay plates were incubated. Evaporation was prevented by covering assay plates with metal lids containing holes to allow gas diffusion. 3. Compounds were added in a dose response manner with the final concentrations of 57, 11.4, 2.28, 0.46, 0.091, 0.018, 0.0037 uM. Vehicle-only plates, with DMSO being pin-transferred to columns 5-48, were inserted uniformly at the beginning and the end of each library to monitor and record any shifts in assay performance. 5. 125 uM Gly-Phe-7-Amino-4-trifluoromethylcoumarin (MP Biomedicals) working concentration was used at a final concentration of 25 uM. 7. To assess cell viability; the assay plates were read using the ViewLux high-throughput CCD imager (PerkinElmer), wherein single end-point fluorescence measurement was acquired (excitation 405/10; emission 540/25 nm). 8. Detection reagent SteadyGlo Luciferase (Promega) was added to the assay plate. 10. Luminescence is then measured on the ViewLux imager equipped with a clear emission filter using a 2 sec exposure. […]
Potency is read from the fitted curve at half-maximal effect.

SMILES	Potency	activity change, negative = inhibition
O=C(Nc1ccc(OC(=O)N2CCCCC2)cc1)N1CCOCC1	4470 nM (active)	–
C[C@]12CC[C@H](O)C[C@H]1CC[C@@H]1[C@@H]2CC[C@]2(C)[C@@H](C3=CC(=O)OC3)CC[C@]12O	282 nM (active)	–
O=c1[nH]c2ccccc2n1C1CCN(C(c2cc3ccccc3o2)c2nnnn2-c2ccc3c(c2)OCCO3)CC1 (centres undefined)	3160 nM (active)	–
O=C1NC2C(=CC(O)C(O)C2O)c2cc3c(cc21)OCO3 (centres undefined)	199 nM (active)	–
CC12CCC(O)CC1CCC1C2CCC2(C)C(C3=CC(=O)OC3)CCC12O (centres undefined)	398 nM (active)	–
O=C(CSC1c2ccccc2-c2ccccc21)N/N=C/c1ccccc1O	3160 nM (active)	–
CNC(=O)Nc1ccc(C(=O)N/N=C\C23CC[C@@H](O)CC2(O)CC[C@@H]2[C@@H]3CCC3(C)C(C4=CC(=O)OC4)CCC23O)cc1 (some centres undefined)	25100 nM (active)	–
c1ccc2sc(N3CCNCC3)nc2c1	inactive	–
CN1C(=O)NC(=O)/C(=C\C=C\c2ccccc2[N+](=O)[O-])C1=O	11200 nM (active)	–
COc1ccc(O)c2c(=O)c3c(OC)cc4c(c3oc12)C1C=COC1O4 (centres undefined)	2000 nM (active)	–
C[C@H]1CCC[C@@H](O)CCC/C=C/c2cc(O)cc(O)c2C(=O)O1	1410 nM (active)	–
C[C@@H]1C[C@@H]([C@H](O)CC2CC(=O)NC(=O)C2)C(=O)[C@@H](C)C1	1260 nM (active)	–
C[C@H]1C[C@@H](C)C(=O)[C@@H]([C@H](O)CC2CC(=O)NC(=O)C2)C1	178 nM (active)	–
C[C@H]1CCC[C@H](O)CCCCCc2cc(O)cc(O)c2C(=O)O1	3160 nM (active)	–
CCCCN=C[C@]12CCC(O)CC1(O)CCC1[C@@H]2CC[C@]2(C)[C@H](C3C=CC(=O)O3)CCC12O (some centres undefined)	631 nM (active)	–
COc1ccc(CCNCc2ccc(F)cc2)cc1OC	–	-6.67% [at 11.5 µM] (inactive)
COC(=O)C(O)(c1ccc(NC(=S)NC(=O)c2ccc(Cl)cc2Cl)c(C)c1)C(F)(F)F (centres undefined)	–	-8.26% [at 11.5 µM] (inactive)

SMILES	Potency	activity change, negative = inhibition
Cc1cccc(C)c1-n1nnnc1C(c1cc2ccccc2o1)N1CCC(n2c(=O)[nH]c3ccccc32)CC1 (centres undefined)	3160 nM (active)	–
CC(=O)OC1(C)CC(C)C(=O)C(C(O)CC2CC(=O)NC(=O)C2)C1 (centres undefined)	10 nM (active)	–
COC1C(O)C(C)OC(OC2C(Oc3cccc4c(O)c5c(=O)oc6ccc(C)c7c(=O)oc(c34)c5c67)OC(C)C(O)C2O)C1O (centres undefined)	–	-5.87% [at 11.5 µM] (inactive)
CC(=O)O[C@H]1[C@H]2O[C@]23[C@@H]2CC[C@]4(O)C[C@@H](O)CC[C@]4(C)C2CC[C@]3(C)[C@H]1c1ccc(=O)oc1 (some centres undefined)	39.8 nM (active)	–
COc1cc2c(cc1OC)-c1c3c(cc4c1[C@@H](C2)N(C)CC4)OCO3	1120 nM (active)	–
CCCCc1ccc2[nH]cc(CCN)c2c1	3160 nM (active)	–
C1=NCCc2c1[nH]c1ccccc21	3160 nM (active)	–
NC(Cc1ccc(Cl)cc1)c1csc(Nc2ccccn2)n1 (centres undefined)	22400 nM (active)	–
CN1C2CCC1/C(=C/c1ccccn1)C(=O)/C2=C\c1ccccn1	398 nM (active)	–
NC(=O)c1c(Br)n(C2OC(CO)C(O)C2O)c2ncnc(N)c12 (centres undefined)	1580 nM (active)	–
C[C@H]1[C@@H](OS(=O)(=O)O)C[C@@H]2C[C@H]([C@@H](O)c3cc(=O)[nH]c(=O)[nH]3)NC3=NC[C@H]1N32	7940 nM (active)	–
COc1cccc(C(c2nnnn2-c2ccc3c(c2)OCCO3)N2CCC(n3c(=O)[nH]c4ccccc43)CC2)c1OC (centres undefined)	3550 nM (active)	–
O=C1NC(=O)N(CCc2ccc(F)cc2)C(=O)/C1=C/C=C/c1ccccc1	7940 nM (active)	–
CC12CCC3C(CCC4(O)CC(O)CCC34C=NO)C1(O)CCC2C1=COC(=O)C1 (centres undefined)	282 nM (active)	–
COc1cc2nc(CN3CC=C(c4ccccc4)CC3)[nH]c(=O)c2cc1OC	282 nM (active)	–
CC1CC(C)CC(C)C(O)C(C#N)=CC=CCC(C2CCCC2C(=O)O)OC(=O)CC(O)C(C)C1 (centres undefined)	501 nM (active)	–
C[C@]12CCC3C(CCC4=CC(O)CC[C@@]43/C=N/O)C1(O)CCC2C1=CC(=O)OC1 (some centres undefined)	355 nM (active)	–
